Measured values reported in the supplement of paper PMC11732987, “Enantioselective OTUD7B fragment discovery through chemoproteomics screening and high-throughput optimisation” (Communications Chemistry, 2025).

Key:
Assay in all cases: log2 ratio of Biotin-Ahx-Ub-VS probe labelling (fragment/DMSO); higher = less target engagement (more negative = stronger competition), active = hit call of the paper (q ≤ 0.05, log2 ratio ≤ -1)
Settings in all cases: compound concentration: 200 uM; treatment time: 3 h
USP42 = molecular target: T1, USP42 (UniProt Q9H9J4)
T1 sequence (whole entry): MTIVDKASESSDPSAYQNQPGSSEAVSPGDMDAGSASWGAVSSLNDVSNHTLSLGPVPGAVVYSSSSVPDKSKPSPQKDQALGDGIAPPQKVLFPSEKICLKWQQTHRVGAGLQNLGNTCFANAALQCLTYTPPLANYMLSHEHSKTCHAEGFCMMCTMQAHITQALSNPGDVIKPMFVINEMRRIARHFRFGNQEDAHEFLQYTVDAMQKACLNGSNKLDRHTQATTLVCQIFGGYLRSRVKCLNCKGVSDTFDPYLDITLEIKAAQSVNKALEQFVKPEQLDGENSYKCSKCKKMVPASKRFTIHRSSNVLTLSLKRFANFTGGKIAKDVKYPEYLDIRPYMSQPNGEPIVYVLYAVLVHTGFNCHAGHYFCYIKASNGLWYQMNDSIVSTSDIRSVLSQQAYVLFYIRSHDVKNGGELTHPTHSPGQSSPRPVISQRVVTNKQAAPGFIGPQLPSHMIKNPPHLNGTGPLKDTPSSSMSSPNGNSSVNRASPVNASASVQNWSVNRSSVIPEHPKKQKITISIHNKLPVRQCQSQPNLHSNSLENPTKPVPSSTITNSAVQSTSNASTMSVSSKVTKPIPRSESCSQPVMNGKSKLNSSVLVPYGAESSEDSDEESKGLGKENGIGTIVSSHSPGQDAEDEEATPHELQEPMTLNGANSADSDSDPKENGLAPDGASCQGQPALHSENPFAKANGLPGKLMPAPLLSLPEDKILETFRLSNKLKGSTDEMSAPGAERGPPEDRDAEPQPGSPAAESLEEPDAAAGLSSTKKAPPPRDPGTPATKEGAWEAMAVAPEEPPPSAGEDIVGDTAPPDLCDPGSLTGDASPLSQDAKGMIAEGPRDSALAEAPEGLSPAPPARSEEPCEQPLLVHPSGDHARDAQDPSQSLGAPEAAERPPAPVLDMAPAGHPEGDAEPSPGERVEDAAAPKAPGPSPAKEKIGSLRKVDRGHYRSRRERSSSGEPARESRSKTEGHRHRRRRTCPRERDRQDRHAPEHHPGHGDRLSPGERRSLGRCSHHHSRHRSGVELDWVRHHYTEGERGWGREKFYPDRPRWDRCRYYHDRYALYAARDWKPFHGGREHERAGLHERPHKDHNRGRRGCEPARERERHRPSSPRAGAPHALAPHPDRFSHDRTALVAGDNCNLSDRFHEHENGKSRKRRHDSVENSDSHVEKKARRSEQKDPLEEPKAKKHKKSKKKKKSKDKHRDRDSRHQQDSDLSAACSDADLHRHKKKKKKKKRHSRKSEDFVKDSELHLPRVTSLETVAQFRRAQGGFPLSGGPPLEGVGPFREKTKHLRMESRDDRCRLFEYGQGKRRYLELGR
Method in brief: (§1)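 HEK293T lysate (495 µg per sample, in Tris/CHAPS/IGEPAL buffer with protease inhibitors) was exposed in triplicate for 3 h to fragment at 200 µM or to vehicle, then to Biotin-Ahx-Ub-VS at 0.5 µM final for 1 h. Labelled DUBs were enriched on NeutrAvidin, digested with LysC and trypsin, and analysed by diaPASEF LC-MS/MS. Spectronaut label-free quantities were normalised to the global median, and values are average log2 ratios of fragment over vehicle from an unpaired t-test. Only proteins with ≥2 unique peptides were used.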

USP46 = USP46 (UniProt P62068)
Method in brief: as §1

USP47 = molecular target: T2, USP47 (UniProt Q96K76)
T2 sequence (whole entry): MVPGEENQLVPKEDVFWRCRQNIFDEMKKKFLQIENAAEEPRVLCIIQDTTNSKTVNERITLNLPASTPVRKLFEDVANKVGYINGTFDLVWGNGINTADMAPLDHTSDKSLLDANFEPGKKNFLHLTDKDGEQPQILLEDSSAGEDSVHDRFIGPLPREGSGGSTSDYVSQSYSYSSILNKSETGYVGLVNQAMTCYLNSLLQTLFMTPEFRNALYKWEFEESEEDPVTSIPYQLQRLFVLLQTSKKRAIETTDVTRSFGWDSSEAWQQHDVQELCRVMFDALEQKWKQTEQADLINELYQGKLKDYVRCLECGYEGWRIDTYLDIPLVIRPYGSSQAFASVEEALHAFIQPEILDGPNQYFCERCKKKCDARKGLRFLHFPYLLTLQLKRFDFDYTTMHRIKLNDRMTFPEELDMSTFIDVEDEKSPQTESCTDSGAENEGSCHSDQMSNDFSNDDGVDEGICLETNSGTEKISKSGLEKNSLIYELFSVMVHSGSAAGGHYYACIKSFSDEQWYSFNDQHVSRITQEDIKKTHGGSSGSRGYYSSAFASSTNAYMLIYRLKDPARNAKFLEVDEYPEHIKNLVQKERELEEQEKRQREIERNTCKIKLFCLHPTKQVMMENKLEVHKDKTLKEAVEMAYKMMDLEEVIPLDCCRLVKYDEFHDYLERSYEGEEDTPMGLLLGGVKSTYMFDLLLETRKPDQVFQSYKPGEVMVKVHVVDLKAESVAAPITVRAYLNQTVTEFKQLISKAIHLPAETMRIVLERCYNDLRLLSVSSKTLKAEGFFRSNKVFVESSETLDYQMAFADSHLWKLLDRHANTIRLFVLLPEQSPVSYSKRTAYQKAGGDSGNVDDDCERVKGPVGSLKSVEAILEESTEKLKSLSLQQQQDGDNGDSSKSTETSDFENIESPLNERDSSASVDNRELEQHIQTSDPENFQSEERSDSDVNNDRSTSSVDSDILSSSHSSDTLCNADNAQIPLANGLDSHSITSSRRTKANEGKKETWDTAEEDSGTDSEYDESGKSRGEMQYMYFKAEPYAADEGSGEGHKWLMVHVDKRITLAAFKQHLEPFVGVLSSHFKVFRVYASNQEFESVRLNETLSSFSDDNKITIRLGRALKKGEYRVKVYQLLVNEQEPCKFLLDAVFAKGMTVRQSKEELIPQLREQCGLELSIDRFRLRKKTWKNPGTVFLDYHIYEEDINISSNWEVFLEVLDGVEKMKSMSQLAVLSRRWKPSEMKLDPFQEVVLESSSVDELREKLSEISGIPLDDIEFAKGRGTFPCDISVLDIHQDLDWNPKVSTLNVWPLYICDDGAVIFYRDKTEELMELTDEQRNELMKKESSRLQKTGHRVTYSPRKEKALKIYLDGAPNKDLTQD
Method in brief: as §1

USP48 = molecular target: T3, USP48 (UniProt Q86UV5)
T3 sequence (whole entry): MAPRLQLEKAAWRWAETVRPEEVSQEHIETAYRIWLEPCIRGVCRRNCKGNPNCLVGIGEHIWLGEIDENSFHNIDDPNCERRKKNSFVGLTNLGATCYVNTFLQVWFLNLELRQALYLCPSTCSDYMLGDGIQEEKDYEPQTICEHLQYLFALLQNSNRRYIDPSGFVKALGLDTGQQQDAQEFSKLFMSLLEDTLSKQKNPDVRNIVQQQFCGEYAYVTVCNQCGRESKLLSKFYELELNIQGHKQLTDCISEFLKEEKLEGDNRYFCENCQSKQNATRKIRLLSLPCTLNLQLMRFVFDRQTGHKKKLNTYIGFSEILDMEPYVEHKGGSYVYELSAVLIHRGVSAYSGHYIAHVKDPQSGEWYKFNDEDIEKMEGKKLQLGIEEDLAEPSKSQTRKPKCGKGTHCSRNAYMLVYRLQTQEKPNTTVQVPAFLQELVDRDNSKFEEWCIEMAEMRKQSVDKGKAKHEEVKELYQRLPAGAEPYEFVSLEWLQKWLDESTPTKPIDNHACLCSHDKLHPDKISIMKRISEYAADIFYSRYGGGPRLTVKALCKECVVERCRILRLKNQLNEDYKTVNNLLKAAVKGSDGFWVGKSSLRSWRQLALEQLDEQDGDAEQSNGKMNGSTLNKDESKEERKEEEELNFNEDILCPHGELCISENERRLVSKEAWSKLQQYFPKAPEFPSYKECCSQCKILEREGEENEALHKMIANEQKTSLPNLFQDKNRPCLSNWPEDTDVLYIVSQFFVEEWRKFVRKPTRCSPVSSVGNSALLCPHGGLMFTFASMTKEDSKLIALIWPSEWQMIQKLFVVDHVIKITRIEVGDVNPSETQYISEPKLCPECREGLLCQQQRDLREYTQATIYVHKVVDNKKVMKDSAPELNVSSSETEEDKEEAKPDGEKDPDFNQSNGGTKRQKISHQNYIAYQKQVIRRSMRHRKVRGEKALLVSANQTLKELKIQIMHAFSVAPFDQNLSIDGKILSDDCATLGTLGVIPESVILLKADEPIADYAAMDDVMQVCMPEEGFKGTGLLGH
Method in brief: as §1

USP5 = molecular target: T4, USP5 (UniProt P45974)
T4 sequence (whole entry): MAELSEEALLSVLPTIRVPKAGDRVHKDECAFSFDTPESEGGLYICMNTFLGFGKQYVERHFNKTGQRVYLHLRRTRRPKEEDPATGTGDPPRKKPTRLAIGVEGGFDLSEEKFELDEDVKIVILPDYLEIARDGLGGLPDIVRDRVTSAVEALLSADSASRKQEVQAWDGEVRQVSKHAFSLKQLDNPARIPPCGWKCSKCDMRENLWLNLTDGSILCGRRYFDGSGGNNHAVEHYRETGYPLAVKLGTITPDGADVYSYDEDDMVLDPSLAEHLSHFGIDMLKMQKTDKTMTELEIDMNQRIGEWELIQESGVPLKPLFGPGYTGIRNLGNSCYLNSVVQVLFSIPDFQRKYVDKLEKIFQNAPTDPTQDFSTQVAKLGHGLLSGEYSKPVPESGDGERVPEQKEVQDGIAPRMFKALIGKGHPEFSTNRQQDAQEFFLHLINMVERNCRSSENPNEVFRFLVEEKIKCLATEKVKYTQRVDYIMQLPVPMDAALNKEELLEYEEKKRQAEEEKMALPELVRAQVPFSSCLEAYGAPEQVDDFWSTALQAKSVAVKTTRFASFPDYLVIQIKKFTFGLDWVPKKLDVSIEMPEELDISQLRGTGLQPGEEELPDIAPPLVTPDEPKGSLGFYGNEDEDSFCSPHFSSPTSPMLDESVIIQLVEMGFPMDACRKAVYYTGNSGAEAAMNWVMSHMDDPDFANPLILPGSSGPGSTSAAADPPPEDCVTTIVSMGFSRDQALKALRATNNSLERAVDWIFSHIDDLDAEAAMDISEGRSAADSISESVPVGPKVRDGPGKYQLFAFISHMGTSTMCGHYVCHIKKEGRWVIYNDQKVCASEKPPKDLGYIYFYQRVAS
Method in brief: as §1

USP54 = USP54 (UniProt Q70EL1)
Method in brief: as §1

USP7 = USP7 (UniProt Q93009)
Method in brief: as §1

USP8 = molecular target: T5, USP8 (UniProt P40818)
T5 sequence (whole entry): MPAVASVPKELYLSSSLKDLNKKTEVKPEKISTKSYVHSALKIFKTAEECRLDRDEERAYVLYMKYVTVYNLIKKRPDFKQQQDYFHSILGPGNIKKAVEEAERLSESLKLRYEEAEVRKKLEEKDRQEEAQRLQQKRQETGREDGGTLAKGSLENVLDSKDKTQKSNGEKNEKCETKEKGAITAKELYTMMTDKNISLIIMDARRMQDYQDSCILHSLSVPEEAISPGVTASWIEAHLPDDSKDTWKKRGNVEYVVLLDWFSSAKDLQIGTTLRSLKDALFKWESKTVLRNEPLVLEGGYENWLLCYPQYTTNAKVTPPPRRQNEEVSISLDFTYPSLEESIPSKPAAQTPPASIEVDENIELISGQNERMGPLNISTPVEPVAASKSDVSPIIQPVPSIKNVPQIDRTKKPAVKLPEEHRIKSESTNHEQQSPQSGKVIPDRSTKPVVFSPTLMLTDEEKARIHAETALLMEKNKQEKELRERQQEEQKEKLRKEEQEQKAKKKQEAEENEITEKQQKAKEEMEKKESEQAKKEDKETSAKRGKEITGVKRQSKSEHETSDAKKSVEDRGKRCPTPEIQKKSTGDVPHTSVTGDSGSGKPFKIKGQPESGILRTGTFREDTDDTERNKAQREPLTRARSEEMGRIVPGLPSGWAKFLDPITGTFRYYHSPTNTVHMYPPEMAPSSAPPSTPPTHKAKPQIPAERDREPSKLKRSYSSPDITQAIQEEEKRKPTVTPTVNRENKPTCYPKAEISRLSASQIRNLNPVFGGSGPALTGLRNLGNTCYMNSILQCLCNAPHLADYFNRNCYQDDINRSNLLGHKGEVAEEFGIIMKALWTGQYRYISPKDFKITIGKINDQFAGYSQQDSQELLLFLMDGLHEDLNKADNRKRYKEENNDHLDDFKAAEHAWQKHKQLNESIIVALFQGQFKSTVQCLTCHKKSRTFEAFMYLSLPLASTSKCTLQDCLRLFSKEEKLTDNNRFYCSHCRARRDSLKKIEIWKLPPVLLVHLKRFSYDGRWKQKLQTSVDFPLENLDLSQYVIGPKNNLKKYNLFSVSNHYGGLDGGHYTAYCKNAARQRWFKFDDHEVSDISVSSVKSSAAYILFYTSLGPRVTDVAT
Method in brief: as §1

USP9X = USP9X (UniProt Q93008)
Method in brief: as §1

UniProt O00487 = molecular target: UniProt O00487
Method in brief: as §1

Measured: log2 ratio of Biotin-Ahx-Ub-VS probe labelling

USP9X, sequence (Q93008 whole entry): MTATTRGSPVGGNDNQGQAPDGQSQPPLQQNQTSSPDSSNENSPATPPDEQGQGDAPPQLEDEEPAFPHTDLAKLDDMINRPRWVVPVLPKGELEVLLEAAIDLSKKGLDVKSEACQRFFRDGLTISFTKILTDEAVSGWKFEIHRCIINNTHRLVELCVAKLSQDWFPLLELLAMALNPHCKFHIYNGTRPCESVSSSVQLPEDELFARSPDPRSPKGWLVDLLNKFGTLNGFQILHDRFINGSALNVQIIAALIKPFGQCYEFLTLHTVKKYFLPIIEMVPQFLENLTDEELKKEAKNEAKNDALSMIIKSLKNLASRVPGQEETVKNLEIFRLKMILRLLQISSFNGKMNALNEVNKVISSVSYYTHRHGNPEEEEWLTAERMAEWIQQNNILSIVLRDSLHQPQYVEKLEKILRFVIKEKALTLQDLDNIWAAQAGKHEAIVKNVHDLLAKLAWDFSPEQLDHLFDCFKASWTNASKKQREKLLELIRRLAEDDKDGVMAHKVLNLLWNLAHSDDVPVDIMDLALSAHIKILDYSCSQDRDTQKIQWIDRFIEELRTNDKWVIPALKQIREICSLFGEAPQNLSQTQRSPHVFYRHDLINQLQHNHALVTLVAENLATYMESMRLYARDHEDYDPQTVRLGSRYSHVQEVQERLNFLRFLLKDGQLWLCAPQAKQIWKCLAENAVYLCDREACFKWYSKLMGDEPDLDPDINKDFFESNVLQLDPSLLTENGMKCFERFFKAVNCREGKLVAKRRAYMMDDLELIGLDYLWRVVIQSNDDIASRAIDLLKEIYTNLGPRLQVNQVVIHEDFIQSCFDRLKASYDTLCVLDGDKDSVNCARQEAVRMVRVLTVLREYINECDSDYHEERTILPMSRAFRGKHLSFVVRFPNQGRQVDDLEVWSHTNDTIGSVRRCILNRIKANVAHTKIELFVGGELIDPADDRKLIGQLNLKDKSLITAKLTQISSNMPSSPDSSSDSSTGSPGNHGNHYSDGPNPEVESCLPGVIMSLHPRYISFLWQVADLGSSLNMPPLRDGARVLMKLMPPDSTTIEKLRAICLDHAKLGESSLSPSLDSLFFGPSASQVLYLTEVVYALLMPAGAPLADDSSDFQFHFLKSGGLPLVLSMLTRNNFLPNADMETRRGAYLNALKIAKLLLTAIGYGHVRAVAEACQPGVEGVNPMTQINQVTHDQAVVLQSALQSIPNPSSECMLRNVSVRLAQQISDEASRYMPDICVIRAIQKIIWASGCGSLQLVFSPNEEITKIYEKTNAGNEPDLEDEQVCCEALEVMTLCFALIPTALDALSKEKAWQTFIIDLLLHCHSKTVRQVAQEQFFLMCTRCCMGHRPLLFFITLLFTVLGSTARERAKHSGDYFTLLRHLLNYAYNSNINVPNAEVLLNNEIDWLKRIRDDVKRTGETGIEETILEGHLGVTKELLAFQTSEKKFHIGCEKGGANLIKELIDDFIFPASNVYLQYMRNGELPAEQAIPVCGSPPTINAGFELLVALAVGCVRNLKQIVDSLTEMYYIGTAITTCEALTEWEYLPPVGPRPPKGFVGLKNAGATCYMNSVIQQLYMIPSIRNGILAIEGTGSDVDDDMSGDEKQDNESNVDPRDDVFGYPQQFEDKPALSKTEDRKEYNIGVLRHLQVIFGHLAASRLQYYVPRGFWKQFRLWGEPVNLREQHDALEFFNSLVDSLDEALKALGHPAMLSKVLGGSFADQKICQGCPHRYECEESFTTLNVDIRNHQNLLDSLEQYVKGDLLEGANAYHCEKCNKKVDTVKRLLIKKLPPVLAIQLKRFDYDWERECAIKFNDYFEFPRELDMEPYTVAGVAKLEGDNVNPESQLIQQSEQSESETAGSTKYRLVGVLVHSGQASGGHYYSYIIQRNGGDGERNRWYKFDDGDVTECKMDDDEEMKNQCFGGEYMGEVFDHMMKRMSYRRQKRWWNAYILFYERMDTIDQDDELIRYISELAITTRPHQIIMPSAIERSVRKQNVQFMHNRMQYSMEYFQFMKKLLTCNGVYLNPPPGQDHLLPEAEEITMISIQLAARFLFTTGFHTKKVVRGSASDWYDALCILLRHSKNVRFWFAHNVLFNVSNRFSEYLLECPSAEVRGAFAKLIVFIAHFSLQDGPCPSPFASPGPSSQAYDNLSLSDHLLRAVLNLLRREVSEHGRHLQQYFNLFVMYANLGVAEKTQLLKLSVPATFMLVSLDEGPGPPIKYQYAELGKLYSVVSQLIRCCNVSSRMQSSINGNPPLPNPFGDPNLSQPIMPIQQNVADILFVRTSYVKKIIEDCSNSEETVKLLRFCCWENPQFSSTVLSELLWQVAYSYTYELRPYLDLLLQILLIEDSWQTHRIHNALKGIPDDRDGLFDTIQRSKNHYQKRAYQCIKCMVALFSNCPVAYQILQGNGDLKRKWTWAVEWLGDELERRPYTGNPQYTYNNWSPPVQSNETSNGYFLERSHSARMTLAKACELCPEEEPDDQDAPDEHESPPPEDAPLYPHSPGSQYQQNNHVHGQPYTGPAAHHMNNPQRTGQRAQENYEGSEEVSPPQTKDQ
USP54, sequence (Q70EL1 whole entry): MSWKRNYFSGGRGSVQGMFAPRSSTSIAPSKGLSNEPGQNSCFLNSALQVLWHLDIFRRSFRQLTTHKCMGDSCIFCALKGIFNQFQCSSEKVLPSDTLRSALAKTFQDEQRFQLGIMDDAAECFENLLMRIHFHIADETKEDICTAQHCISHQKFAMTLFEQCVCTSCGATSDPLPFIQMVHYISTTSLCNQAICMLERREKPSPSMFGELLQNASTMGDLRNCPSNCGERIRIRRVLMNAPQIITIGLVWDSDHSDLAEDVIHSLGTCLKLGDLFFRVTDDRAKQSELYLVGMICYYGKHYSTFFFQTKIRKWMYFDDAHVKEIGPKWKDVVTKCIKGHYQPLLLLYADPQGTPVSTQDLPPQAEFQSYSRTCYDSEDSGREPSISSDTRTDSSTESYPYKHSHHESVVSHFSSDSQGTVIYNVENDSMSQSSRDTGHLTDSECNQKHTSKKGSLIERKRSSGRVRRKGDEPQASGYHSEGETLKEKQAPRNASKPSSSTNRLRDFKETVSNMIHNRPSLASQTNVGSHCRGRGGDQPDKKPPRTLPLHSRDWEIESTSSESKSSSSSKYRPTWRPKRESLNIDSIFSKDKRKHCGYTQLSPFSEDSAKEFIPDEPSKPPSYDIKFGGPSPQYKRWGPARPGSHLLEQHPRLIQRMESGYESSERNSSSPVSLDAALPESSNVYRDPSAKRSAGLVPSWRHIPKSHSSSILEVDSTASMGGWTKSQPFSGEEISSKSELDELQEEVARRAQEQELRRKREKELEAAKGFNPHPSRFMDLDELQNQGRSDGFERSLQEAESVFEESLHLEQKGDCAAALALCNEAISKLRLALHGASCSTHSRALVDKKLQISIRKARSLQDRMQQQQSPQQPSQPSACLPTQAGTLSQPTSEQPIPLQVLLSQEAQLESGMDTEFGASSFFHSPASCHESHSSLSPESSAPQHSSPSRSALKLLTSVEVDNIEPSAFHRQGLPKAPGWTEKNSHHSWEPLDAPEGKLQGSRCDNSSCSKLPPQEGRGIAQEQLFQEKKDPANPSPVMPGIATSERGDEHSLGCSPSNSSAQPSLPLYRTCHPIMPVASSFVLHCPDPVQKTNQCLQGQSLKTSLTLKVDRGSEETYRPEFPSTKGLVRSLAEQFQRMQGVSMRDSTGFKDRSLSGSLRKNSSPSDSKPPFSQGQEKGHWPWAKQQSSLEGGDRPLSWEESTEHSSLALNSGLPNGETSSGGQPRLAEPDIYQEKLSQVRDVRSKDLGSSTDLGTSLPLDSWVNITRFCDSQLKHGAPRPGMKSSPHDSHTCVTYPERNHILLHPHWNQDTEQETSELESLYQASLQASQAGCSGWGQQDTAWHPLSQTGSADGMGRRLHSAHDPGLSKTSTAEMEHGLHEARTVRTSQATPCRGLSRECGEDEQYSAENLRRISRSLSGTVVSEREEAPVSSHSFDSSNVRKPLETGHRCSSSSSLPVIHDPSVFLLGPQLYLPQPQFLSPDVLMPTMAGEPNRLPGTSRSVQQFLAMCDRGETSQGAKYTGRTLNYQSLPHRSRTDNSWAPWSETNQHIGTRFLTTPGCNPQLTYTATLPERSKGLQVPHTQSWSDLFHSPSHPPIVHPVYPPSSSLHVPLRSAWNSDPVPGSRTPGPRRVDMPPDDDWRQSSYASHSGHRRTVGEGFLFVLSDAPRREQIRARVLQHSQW
USP46, sequence (P62068 whole entry): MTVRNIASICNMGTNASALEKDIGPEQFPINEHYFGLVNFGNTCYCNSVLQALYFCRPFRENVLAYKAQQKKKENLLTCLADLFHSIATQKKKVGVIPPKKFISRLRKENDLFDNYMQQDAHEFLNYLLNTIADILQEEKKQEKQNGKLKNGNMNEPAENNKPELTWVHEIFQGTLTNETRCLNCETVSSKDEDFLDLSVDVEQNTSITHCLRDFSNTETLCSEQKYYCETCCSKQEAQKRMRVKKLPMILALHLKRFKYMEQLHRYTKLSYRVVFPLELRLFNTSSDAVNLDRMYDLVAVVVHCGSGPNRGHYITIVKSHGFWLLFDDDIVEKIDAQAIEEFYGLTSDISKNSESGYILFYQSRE
UniProt O00487, sequence (O00487 whole entry): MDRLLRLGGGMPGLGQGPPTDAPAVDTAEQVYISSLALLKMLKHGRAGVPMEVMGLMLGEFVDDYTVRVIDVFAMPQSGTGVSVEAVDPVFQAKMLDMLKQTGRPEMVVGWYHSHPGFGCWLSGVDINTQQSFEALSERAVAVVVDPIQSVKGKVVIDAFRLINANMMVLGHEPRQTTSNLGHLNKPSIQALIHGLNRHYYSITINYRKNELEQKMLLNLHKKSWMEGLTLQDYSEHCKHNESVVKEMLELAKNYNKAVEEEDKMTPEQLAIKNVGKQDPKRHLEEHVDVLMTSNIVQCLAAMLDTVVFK

CCN(C(=O)CCl)C1CCS(=O)(=O)C1 (stereo not given)
inactive: USP42 0.372 | USP46 -0.128 | USP47 0.027 | USP48 -0.155 | USP5 0.158 | USP54 -0.012 | USP7 -0.288 | USP8 0.0171 | USP9X -0.112 | UniProt O00487 0.0162

O=C(CCl)Nc1nnc(CC(F)(F)F)o1
inactive: USP42 -0.117 | USP46 0.083 | USP47 0.172 | USP48 -0.236 | USP5 0.0095 | USP54 0.782 | USP7 -0.136 | USP8 -0.263 | USP9X -0.134 | UniProt O00487 -0.296

Cl.O=C(CCl)N1CCN(Cc2ccccc2)CC1
inactive: USP42 0.128 | USP46 -0.101 | USP47 -0.389 | USP48 -0.499 | USP5 -0.052 | USP54 0.13 | USP7 -0.607 | USP8 -0.333 | USP9X -0.369 | UniProt O00487 -0.299
